Results as given in PubChem BioAssay (NCATS).
Where “and” joins values, the source holds several entries; their conditions need not be identical. Equal entries are not always repeated. Results filed as inconclusive are left out. A call without a number means that no potency is given here. Calls of active or inactive are those of the source. The call rests on the fitted dose curve; in most records, active means well fitted cell-killing curve with a large enough effect; inconclusive means small, poorly fitted or top-dose-only effect; inactive means no such curve, though single readings can be large or run the other way.

experiment: qHTS of pediatric cancer cell lines to identify multiple opportunities for drug repurposing: Primary screen for SJ-GBM2 cells (AID 1347091); conditions: SJ-GBM2 viability, CellTiter-Glo luminescence, 48 h; series mostly up to 46 µM; activity change, negative = cytotoxic: at the top concentration
Source text: Drug repurposing or repositioning has been offered as a strategy for drug development in oncology programs. This approach has special potential for childhood cancers and other rare or orphan diseases, where the expected return on new drug development has been a disincentive to pharmaceuticals.
In this project we exploit the poly-pharmacology of drugs to discover new indications via phenotypic screening of a panel of 19 well-characterized cell lines derived from solid tumors seen in children and adolescents. The goal is to identify approved drugs with previously unrecognized anticancer properties that has the potential to reveal new mechanisms and biological processes involved in carcinogenesis or drug resistance. We employed a titration-based paradigm (quantitative high-throughput screening or qHTS), where all compounds were tested at multiple concentrations for their effect on cell viability. Concentration-response curves (CRCs) were derived directly from the primary screen, and both potency and efficacy values were used to identify compounds with robust bioactivity profiles. We screened the NIH Chemical Genomics Center (NCGC) Pharmaceutical Collection (NPC) and Mechanism Interrogation Plate (MIPE) small molecule collections of approved and investigational compounds against these cell lines; and measured metabolically active cells after 48 hours of compound treatment as a proxy for cell viability.
Assay Submitter: Nathalia J. Martinez, National Center for Advancing Translational Sciences, National Institutes of Health, Rockville, MD, USA; email: natalia.martinez@nih.gov
[1] Shen, M et al. Quantitative high-throughput phenotypic screening of pediatric cancer cell lines identifies multiple opportunities for drug repurposing. Oncotarget 2017 Dec 19;9(4):4758-4772. PMID 29435139.
The cells were obtained from University of North Carolina (UNC), Pediatric Preclinical Testing Program (PPT), and Coriell Institute (CI).
qHTS cell viability assay:
Cells were assayed in growth media at a density of 500-1,000 cells/well. Five microliters of cells were dispensed into 1,536-well, white, solid-bottom, TC-treated plates (Greiner Bio One) using a multidrop dispenser and incubated at 37 degrees C, 5% CO2, under a humidified atmosphere for 5 hours. Twenty-three nanoliters of compounds and controls (neutral control DMSO or positive control bortezomib at final concentration of 2.3 µM) were subsequently transferred by Kalypsys pintool. For primary screens, the MIPE collection was tested at 11-point dilutions (final concentrations range from 0.78 nM to 46 µM) and the NPC collection at 8-point dilutions (final concentrations range from 0.59 nM to 46 µM). Compounds tested in follow-up screens were assayed at 11-point dilutions. Cells were incubated for 48 hours, followed by addition of 3 uL of CellTiter-Glo (Promega). After a 15 min incubation at room temperature, samples were analyzed for luminescence intensity using a ViewLux High-throughput CCD imager equipped with clear filters.
Potency means the concentration at half of the fitted maximal effect.

| SMILES | Potency | activity change, negative = cytotoxic |
| --- | --- | --- |
| COc1ccc2[nH]cc(CCNC(C)=O)c2c1 | inactive |  |
| COc1cc2c(c(OC)c1OC)-c1ccc(OC)c(=O)cc1[C@@H](NC(C)=O)CC2 | 42.2 nM (active) and 1 nM (active) |  |
| CN(C)C(=N)N=C(N)N | inactive |  |
| CC(C)NCC(O)COc1ccc(CCOCC2CC2)cc1 (stereo not given) | inactive |  |
| CN1CCC(=C2c3ccccc3CC(=O)c3sccc32)CC1 | inactive |  |
| COC(=O)Nc1nc2ccc(C(=O)c3cccs3)cc2[nH]1 | 1 nM (active) and 119 nM (active) |  |
| CC(C)Cc1ccc(C(C)C(=O)O)cc1 (stereo not given) | inactive |  |
| O=C1N(c2ccccc2)c2ccccc2C1(Cc1ccncc1)Cc1ccncc1 | inactive |  |
| CC(COc1ccccc1)N(CCCl)Cc1ccccc1 (stereo not given) |  | 0.251% (inactive) |
| CN1CCC(=C2c3ccccc3C=Cc3ccccc32)CC1 |  | -4.76% (inactive) |
| CN(C)CCCN1c2ccccc2CCc2ccc(Cl)cc21 | 23.7 µM (active) |  |
| CC12CC3CC(C)(C1)CC(N)(C3)C2 |  | 6.21% (inactive) |
| Nc1nnc(-c2cccc(Cl)c2Cl)c(N)n1 | inactive |  |
| OCCN(CCO)c1nc(N2CCCCC2)c2nc(N(CCO)CCO)nc(N3CCCCC3)c2n1 |  | -10.2% (inactive) |
| CN(C)CCOC(c1ccccc1)c1ccccc1 |  | 14.9% (inactive) |
| CC1(C)O[C@H]2CC(=O)OC[C@]23[C@H]2CC[C@@]4(C)[C@H](c5ccoc5)OC(=O)[C@H]5O[C@]54[C@]2(C)C(=O)C[C@@H]13 | inactive |  |
| Clc1ccc2nsnc2c1NC1=NCCN1 | inactive |  |
| Cc1cnc(C(=O)NCCc2ccc(S(=O)(=O)NC(=O)NC3CCCCC3)cc2)cn1 |  | 10.3% (inactive) |
| COc1ccc(C2CNC(=O)C2)cc1OC1CCCC1 (stereo not given) | inactive |  |
| CS(=O)(=O)Nc1ccc([N+](=O)[O-])cc1Oc1ccccc1 | inactive |  |

| SMILES | Potency | activity change, negative = cytotoxic |
| --- | --- | --- |
| CN1CCN2c3ccccc3Cc3ccccc3C2C1 (stereo not given) | inactive |  |
| CCC1(c2ccccc2)C(=O)NCNC1=O |  | 5.6% (inactive) |
| CN(Cc1cnc2nc(N)nc(N)c2n1)c1ccc(C(=O)N[C@@H](CCC(=O)O)C(=O)O)cc1 | 47.3 nM (active) and 41.8 nM (active) |  |
| N[C@@H](Cc1c[nH]c2ccc(O)cc12)C(=O)O | inactive |  |
| CN1CCN(C2=Nc3cc(Cl)ccc3Nc3ccccc32)CC1 | inactive |  |
| O=C(Nc1ccc([N+](=O)[O-])cc1Cl)c1cc(Cl)ccc1O | 1.3 µM (active) and 743 nM (active) |  |
| COc1cc2nc(N(C)CCCNC(=O)C3CCCO3)nc(N)c2cc1OC (stereo not given) | inactive |  |
| O=c1[nH]cc(F)c(=O)[nH]1 | inactive |  |
| C[C@H]1c2cccc(O)c2C(O)=C2C(=O)[C@]3(O)C(O)=C(C(N)=O)C(=O)[C@@H](N(C)C)[C@@H]3[C@@H](O)[C@@H]21 | inactive |  |
| CCCCc1oc2ccccc2c1C(=O)c1cc(I)c(OCCN(CC)CC)c(I)c1 | 8.33 µM (active) |  |
| CC[C@@]1(O)C(=O)OCc2c1cc1n(c2=O)Cc2cc3c(CN(C)C)c(O)ccc3nc2-1 | 94.4 nM (active) and 52.6 nM (active) |  |
| CCCNCC(O)COc1ccccc1C(=O)CCc1ccccc1 (stereo not given) |  | -14.1% (inactive) |
| CC[N+](CC)(CC)CCOc1cccc(OCC[N+](CC)(CC)CC)c1OCC[N+](CC)(CC)CC | inactive |  |
| Cn1c(=O)c2[nH]cnc2n(C)c1=O | inactive |  |
| CC(CCc1ccc(O)cc1)NCCc1ccc(O)c(O)c1 (stereo not given) | inactive |  |
| Cc1cn([C@H]2C[C@H](N=[N+]=[N-])[C@@H](CO)O2)c(=O)[nH]c1=O |  | 3.62% (inactive) |
| Nc1ccn([C@H]2CC[C@@H](CO)O2)c(=O)n1 | inactive |  |
| COc1nc(C)nc(Cl)c1NC1=NCCN1 | inactive |  |
| O=C(c1ccc(F)cc1)C1CCN(CCn2c(=O)[nH]c3ccccc3c2=O)CC1 |  | 11.6% (inactive) |
| CCN1CCCC1CNC(=O)c1cc(S(=O)(=O)CC)c(N)cc1OC (stereo not given) | inactive |  |
